Reference: PubChem BioAssay (Tox21)
Inconclusive results are not listed. Calls of active or inactive are those of the source. Unless noted, calls come from the whole dose curve.

Legend:
[1] = qHTS assay to identify small molecule antagonists of the sonic hedgehog signaling (Shh) pathway (AID 1259369); note: nearly all actives have a fitted effect of over 45% in size
In short: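 Inhibition of Shh signalling is measured as reduced Gli1-response-element firefly luciferase output in an NIH/3T3-derived stable reporter clone stimulated with conditioned medium for 24hr.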

[2] = target: Estrogen receptor beta (Homo sapiens) (UniProt Q92731); test: qHTS assay to identify small molecule agonists of the estrogen receptor beta (ER-beta) signaling pathway (AID 1259377; active = well fitted activation curve with a large enough effect in the signal ratio in the repeat runs, not every such curve was filed as active; the % refers to the signal ratio)
In short: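 Reporter cells (HEK293T, ER-beta-UAS-bla) receive compounds or DMSO after a 6 hr pre-incubation. They then incubate 16 hr at 37C/5% CO2, and fluorescence from LiveBLAzer B/G substrate is measured after 2 hours at room temperature.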

[3] = target: Estrogen receptor beta (Homo sapiens) (UniProt Q92731); test: qHTS assay to identify small molecule antagonists of the estrogen receptor beta (ER-beta) signaling pathway (AID 1259378; active = well fitted inhibition curve with a large enough effect in the signal ratio in the repeat runs, not every such curve was filed as active; the % refers to the signal ratio)
In short: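 ER-beta-UAS-bla HEK293T (GripTite) cells in 2% charcoal-stripped FBS medium were preincubated 6 hr at 37C, dosed with compound, then stimulated with 1 nM E2 (final) for 16 hr; beta-lactamase reporter read by B/G FRET fluorescence after 2 hr substrate loading.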

[4] = qHTS assay to identify small molecule agonists of the androgen receptor (AR) signaling pathway in the presence of an antagonist - cell viability counter screen (AID 1259379; active = well fitted curve in the direction sought with a large enough effect in the repeat runs; an effect the other way counts as inactive or inconclusive;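 note: MDA-kb2 human breast cancer cells carrying an MMTV luciferase reporter; series mostly up to about 92 µM; nearly all actives have a fitted effect of over 25% in size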)
In short: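 Fluorescence from CellTiter-Fluor, added after 15 hr and read 1 hr later, gave cell viability. Cells were MDA-kb2 exposed to compounds (15 concentrations) in the presence of 3.0uM nilutamide at 37C, 0% CO2.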

[5] = qHTS assay to identify small molecule agonists of the estrogen receptor beta (ER-beta) signaling pathway - cell viability counter screen (AID 1259380; active = well fitted curve in the direction sought with a large enough effect in the repeat runs; an effect the other way counts as inactive or inconclusive; note: nearly all actives have a fitted effect of over 30% in size)
In short: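 Same-well viability counter screen. Cells: ER-beta-UAS-bla HEK293T, plated 6 hr before compound, in 2% charcoal-stripped FBS. Compound exposure 16 hr, 37C; viability by CellTiter-Glo luminescence after 30 min at room temperature.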

[6] = target: Androgen receptor (Homo sapiens) (UniProt P10275); test: qHTS assay to identify small molecule agonists of the androgen receptor (AR) signaling pathway in the presence of an antagonist (AID 1259381); note: nearly all actives have a fitted effect of over 15% in size
In short: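 Cells are MDA-kb2 (human breast carcinoma, MMTV-luc, AR/GR responsive). Nilutamide is present at 3.0uM final throughout; compounds are added at 15 concentrations and incubated 16hr at 37C before ONE-Glo luminescence detection.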

[7] = qHTS assay to identify small molecule antagonists of the estrogen receptor beta (ER-beta) signaling pathway - cell viability counter screen (AID 1259382; active = well fitted curve in the direction sought with a large enough effect in the repeat runs; an effect the other way counts as inactive or inconclusive; note: series mostly up to about 92 µM; nearly all actives have a fitted effect of over 55% in size)
In short: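 Following a 6 hr plating period, HEK293T cells carrying a UAS-driven beta-lactamase reporter under ER-beta control received compounds and 1nM E2 (final). After 16 hr at 37C and 2 hr substrate loading, CellTiter-Glo luminescence indicated viability.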

[8] = target: Estrogen receptor (Homo sapiens) (UniProt P03372); test: qHTS assay to identify small molecule agonists of the estrogen receptor alpha (ER-alpha) signaling pathway in the presence of an antagonist (AID 1259383); note: top concentration of the series differs between compounds; nearly all actives have a fitted effect of over 15% in size
In short: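 Cells are hormone-deprived for 5 days (charcoal-stripped FBS, no phenol red), plated for 24hr, spiked with 10.0nM ICI-182,780, then dosed at 15 concentrations. After 22hr at 37C, ONE-Glo luminescence reports ERE-luciferase activity.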

[9] = qHTS assay to identify small molecule agonists or antagonists of the thyroid stimulating hormone receptor (TSHR) signaling pathway - wild type cell line counter screen (AID 1259384)
In short: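 Wild-type HEK293 cells were plated 18 h at 37 C/5% CO2, pin-dosed with compound plus Ro20-1724 medium, held 30 min at room temperature, then given cAMP-d2 and anti-cAMP-cryptate; fluorescence was read after 1 h. Fifteen concentrations, triplicate.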

[10] = target: Thyrotropin receptor (Homo sapiens) (UniProt P16473); test: qHTS assay to identify small molecule antagonists of the thyroid stimulating hormone receptor (TSHR) signaling pathway (AID 1259385); note: nearly all actives have a fitted effect of over 20% in size
In short: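 TSHR-HEK293 cells were plated and held 18 h at 37C/5% CO2, then given compound plus Ro20-1724 and stimulated with TSH at 1.5 ng/mL final. After 30 min at room temperature, cAMP was detected with cAMP-d2/anti-cAMP-cryptate (1 h) by fluorescence.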

[11] = qHTS assay to identify small molecule agonists of the estrogen receptor alpha (ER-alpha) signaling pathway in the presence of an antagonist - cell viability counter screen (AID 1259386; active = well fitted curve in the direction sought with a large enough effect in the repeat runs; an effect the other way counts as inactive or inconclusive;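 note: series mostly up to about 92 µM; cells exposed to compounds for 22 h at 37 °C before the viability read; nearly all actives have a fitted effect of over 30% in size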)
In short: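 Cells are starved of estrogens for 5 days in charcoal-stripped serum, seeded for 24hr and co-treated with ICI-182,780 (10.0nM final) and test compounds. After 22hr at 37C, viability is read as CellTiter-Fluor fluorescence.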

[12] = target: Progesterone receptor (Homo sapiens) (UniProt P06401); test: qHTS assay to identify small molecule agonists of the progesterone receptor (PR) signaling pathway (AID 1346784); note: nearly all actives have a fitted effect of over 30% in size
In short: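 Reporter assay, GripTite PR-UAS-bla HEK 293T cells: 16 hr exposure to DMSO-dissolved compounds at 37C, 5% CO2, in steroid-depleted (2% charcoal-stripped FBS) medium; beta-lactamase measured by FRET fluorescence.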

[13] = target: Progesterone receptor (Homo sapiens) (UniProt P06401); test: qHTS assay to identify small molecule antagonists of the progesterone receptor (PR) signaling pathway (AID 1346795; active = well fitted inhibition curve with a large enough effect in the signal ratio in the repeat runs, not every such curve was filed as active; the % refers to the signal ratio)
In short: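 Stimulus R5020 at 1 nM final; cells HEK293T PR-UAS-bla; medium with 2% charcoal-stripped FBS; compound exposure 16 hr at 37C, 5% CO2; detection by FRET beta-lactamase substrate, 2 hr, room temperature.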

[14] = qHTS assay to identify small molecule agonists of the progesterone receptor (PR) signaling pathway - cell viability counter screen (AID 1346799); note: nearly all actives have a fitted effect of over 45% in size
In short: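 Multiplexed viability read: CellTiter-Glo luminescence, 30 min RT, following LiveBLAzer FRET measurement on PR-UAS-bla HEK293T cells exposed to compounds 16 hr.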

[15] = qHTS assay to identify small molecule antagonists of the TGF-beta/Smad signaling pathway - cell viability counter screen (AID 1346824; active = well fitted curve in the direction sought with a large enough effect in the repeat runs; an effect the other way counts as inactive or inconclusive; note: nearly all actives have a fitted effect of over 50% in size)
In short: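 SBE-bla HEK 293T cells were plated overnight at 37 C, then given compounds in DMSO plus TGF-beta1 (added as 0.25 ng/mL solution) for 5 hr. After the bla read, CellTiter-Glo was added to the same wells and luminescence read after 30 min at room temperature.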

[16] = qHTS assay to identify small molecule agonists of the TGF-beta/Smad signaling pathway - cell viability counter screen (AID 1346829; active = well fitted curve in the direction sought with a large enough effect in the repeat runs; an effect the other way counts as inactive or inconclusive; note: top concentration of the series differs between compounds; nearly all actives have a fitted effect of over 45% in size)
In short: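 Same-well cytotoxicity: CellTiter-Glo added after the 2 hr room-temperature beta-lactamase substrate step, luminescence measured 30 min later; cells had 5 hr of compound at 37 C.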

[17] = qHTS assay to identify small molecule agonists of the TGF-beta/Smad signaling pathway (AID 1346859; active = well fitted activation curve with a large enough effect in the signal ratio in the repeat runs, not every such curve was filed as active; the % refers to the signal ratio; note: series mostly up to about 77 µM)
In short: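 Screening used HEK 293T SBE-bla cells at 4,000/well. Test agents: 5 hr, 37 C. Detection: FRET substrate, 2 hr RT, then excitation 405 nm with emissions at 460 and 530 nm.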

[18] = target: Thyrotropin-releasing hormone receptor (Homo sapiens) (UniProt P34981); test: qHTS assay to identify small molecule antagonists of the thyrotropin-releasing hormone receptor (TRHR) signaling pathway (AID 1346877; active = well fitted inhibition curve with a large enough effect in the repeat runs, not every such curve was filed as active; note: series mostly up to about 51 µM)
In short: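 Cells (TRHR-HEK293) are plated and kept 18 h at 37 °C/5% CO2. A calcium-sensitive dye is added for 2 h, compound follows for 5 min at room temperature, and TRH is then given at 1 nM final.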

[19] = target: Thyrotropin-releasing hormone receptor (Homo sapiens) (UniProt P34981); test: qHTS assay to identify small molecule agonists of the thyrotropin-releasing hormone receptor (TRHR) signaling pathway (AID 1346891); note: series mostly up to about 58 µM
In short: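 Readout was intracellular calcium fluorescence in TRHR-Hek293 cells. Cells were incubated 18 h, dye-loaded 2 h at 37 °C, and treated with compound in agonist mode.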

[20] = qHTS assay to identify small molecule antagonists of the progesterone receptor (PR) signaling pathway - cell viability counter screen (AID 1346798; active = well fitted curve in the direction sought with a large enough effect in the repeat runs; an effect the other way counts as inactive or inconclusive; note: series mostly up to about 92 µM; nearly all actives have a fitted effect of over 50% in size)
In short: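 In the same plates used for the beta-lactamase readout, cell viability of compound- and R5020-treated PR-UAS-bla HEK293T cells (16 hr, 37C) was assessed by CellTiter-Glo luminescence.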
% is set by controls: 0 for no effect and ±100 for the full control effect.

Estrogen receptor beta (Homo sapiens), sequence (Q92731 whole entry, looked up): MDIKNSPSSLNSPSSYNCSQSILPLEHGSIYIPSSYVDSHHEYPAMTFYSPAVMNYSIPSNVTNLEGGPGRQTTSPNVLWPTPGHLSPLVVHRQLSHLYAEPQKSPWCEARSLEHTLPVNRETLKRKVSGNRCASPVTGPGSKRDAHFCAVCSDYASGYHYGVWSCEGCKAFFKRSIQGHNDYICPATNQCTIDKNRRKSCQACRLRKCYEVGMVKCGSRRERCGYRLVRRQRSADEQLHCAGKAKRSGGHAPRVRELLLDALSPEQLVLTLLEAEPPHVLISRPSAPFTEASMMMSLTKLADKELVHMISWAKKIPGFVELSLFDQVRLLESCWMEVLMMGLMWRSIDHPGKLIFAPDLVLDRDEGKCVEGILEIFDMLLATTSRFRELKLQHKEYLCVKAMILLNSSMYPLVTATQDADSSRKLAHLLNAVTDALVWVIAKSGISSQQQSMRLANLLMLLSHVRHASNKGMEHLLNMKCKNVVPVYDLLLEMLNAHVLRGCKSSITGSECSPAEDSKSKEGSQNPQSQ
Androgen receptor (Homo sapiens), sequence (P10275 whole entry, looked up): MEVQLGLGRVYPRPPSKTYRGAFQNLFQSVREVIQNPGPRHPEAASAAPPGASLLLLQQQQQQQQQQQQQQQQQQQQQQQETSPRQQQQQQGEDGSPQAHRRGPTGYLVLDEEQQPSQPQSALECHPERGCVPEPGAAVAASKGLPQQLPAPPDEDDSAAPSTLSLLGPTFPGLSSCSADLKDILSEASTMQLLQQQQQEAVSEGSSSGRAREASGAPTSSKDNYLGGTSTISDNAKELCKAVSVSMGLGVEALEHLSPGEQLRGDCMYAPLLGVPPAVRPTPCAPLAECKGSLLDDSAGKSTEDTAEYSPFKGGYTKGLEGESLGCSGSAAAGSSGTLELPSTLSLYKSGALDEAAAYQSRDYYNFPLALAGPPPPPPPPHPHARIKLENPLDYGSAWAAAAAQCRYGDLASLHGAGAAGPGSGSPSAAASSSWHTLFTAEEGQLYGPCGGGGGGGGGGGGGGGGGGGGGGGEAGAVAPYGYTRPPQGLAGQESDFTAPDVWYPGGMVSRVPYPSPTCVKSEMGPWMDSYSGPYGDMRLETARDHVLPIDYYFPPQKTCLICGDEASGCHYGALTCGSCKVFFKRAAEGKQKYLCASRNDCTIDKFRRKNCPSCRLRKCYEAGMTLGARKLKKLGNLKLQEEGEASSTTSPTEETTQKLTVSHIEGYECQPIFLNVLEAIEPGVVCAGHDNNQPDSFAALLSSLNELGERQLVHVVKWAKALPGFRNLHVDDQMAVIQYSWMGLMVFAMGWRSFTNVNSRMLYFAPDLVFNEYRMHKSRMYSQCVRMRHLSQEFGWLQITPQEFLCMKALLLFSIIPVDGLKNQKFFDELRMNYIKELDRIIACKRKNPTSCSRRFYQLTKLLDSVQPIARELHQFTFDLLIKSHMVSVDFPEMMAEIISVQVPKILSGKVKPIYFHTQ
Thyrotropin-releasing hormone receptor (Homo sapiens), sequence (P34981 whole entry, looked up): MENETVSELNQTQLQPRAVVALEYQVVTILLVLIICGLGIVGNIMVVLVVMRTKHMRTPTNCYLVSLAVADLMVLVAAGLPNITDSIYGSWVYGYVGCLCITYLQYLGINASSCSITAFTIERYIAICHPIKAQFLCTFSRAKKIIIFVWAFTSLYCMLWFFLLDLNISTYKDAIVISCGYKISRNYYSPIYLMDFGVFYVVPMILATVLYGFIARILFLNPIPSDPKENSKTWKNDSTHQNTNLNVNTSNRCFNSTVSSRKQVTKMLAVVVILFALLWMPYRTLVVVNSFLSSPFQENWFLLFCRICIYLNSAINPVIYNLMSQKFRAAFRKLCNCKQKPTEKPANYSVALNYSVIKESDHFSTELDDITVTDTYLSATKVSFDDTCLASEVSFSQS
Progesterone receptor (Homo sapiens), sequence (P06401 whole entry, looked up): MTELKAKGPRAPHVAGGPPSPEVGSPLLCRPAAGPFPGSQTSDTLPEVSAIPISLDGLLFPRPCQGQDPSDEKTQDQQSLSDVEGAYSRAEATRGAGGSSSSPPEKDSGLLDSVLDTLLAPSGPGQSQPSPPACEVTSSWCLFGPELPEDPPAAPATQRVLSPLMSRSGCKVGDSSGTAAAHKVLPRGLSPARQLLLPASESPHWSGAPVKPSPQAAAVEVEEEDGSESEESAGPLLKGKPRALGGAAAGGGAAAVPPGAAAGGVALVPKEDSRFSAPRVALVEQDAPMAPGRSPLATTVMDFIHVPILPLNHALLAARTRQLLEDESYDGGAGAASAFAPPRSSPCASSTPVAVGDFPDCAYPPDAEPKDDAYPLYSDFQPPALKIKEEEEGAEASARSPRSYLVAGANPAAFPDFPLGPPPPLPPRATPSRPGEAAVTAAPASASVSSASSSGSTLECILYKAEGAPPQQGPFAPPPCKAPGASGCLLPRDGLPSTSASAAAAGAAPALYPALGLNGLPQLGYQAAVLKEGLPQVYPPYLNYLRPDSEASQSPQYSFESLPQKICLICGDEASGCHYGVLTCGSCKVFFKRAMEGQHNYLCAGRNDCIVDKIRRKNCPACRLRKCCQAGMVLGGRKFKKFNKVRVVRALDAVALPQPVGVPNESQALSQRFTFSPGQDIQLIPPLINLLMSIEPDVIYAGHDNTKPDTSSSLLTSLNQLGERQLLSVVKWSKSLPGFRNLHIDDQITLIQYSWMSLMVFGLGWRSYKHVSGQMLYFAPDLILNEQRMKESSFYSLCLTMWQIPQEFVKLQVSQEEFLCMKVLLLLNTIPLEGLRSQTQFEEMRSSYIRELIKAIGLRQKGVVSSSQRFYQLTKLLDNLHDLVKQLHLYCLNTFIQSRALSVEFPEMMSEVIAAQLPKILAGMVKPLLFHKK
Estrogen receptor (Homo sapiens), sequence (P03372 whole entry, looked up): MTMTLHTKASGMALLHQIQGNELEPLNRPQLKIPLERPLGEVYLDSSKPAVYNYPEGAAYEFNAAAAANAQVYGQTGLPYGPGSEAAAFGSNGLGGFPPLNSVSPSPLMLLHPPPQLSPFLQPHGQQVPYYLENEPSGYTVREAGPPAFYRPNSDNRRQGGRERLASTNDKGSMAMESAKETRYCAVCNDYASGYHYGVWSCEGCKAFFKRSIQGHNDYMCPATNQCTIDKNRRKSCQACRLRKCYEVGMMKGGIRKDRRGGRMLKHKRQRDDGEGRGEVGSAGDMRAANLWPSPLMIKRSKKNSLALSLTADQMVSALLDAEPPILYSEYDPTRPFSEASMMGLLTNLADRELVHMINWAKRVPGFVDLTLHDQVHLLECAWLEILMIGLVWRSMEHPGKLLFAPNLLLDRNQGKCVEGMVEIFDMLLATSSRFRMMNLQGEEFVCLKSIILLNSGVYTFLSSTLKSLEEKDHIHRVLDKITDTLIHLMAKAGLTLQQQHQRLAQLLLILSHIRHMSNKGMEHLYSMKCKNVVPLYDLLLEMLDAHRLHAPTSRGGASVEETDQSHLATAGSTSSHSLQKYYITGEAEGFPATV
Thyrotropin receptor (Homo sapiens), sequence (P16473 whole entry, looked up): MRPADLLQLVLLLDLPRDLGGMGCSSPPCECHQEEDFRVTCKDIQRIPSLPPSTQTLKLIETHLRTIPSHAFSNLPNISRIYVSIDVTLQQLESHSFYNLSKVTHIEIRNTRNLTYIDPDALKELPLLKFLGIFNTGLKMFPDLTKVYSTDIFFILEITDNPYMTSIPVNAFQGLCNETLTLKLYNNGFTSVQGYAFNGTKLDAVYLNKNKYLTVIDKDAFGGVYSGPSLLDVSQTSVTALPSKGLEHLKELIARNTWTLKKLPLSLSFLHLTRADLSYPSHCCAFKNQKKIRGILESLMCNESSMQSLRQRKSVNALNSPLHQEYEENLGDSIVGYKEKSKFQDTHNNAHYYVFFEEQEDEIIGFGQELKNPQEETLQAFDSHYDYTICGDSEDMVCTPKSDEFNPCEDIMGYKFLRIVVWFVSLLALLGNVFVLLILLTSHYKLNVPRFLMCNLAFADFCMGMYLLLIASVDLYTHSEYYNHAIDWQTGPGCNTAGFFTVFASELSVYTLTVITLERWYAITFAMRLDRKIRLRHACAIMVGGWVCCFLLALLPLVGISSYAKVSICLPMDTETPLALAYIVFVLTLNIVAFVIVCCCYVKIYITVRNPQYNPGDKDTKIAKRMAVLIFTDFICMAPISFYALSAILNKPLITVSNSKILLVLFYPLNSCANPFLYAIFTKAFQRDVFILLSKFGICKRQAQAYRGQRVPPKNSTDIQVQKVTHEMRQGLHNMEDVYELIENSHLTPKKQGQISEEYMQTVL

CCN[C@@H](C)Cc1ccccc1
inactive: Potency [1] | Potency [2] | outcome [3] | Potency [4] | Potency [5] | Potency [6] | Potency [7] | Potency [8] | outcome [9] | outcome [10] | Potency [11] | Potency [12] | Potency [13] | Potency [14] | outcome [15] | Potency [16] | outcome [17] | Potency [18] | outcome [19]

Clc1cc2c(cc1Cl)Oc1cc(Cl)c(Cl)cc1O2
inactive: activity change, negative = inhibition [1] -6.77% [at 0.349 µM] | activation [2] -4.72% [at 0.348 µM] | activity, negative = inhibition [3] 4.24% [at 0.349 µM] | activity change, negative = cytotoxicity [4] 1.17% [at 0.35 µM] | activity change, negative = cytotoxicity [5] 2.45% [at 0.349 µM] | activation [6] 3.07% [at 0.349 µM] | activity change, negative = cytotoxicity [7] -1.8% [at 0.349 µM] | activation [8] -1.56% [at 0.349 µM] | cAMP activity change [9] 1.16% [at 0.349 µM] | activity change, negative = inhibition [10] -3.4% [at 0.349 µM] | activation [12] 2.35% [at 0.349 µM] | activity change, negative = inhibition [13] 5.7% [at 0.348 µM] | activity change, negative = cytotoxicity [20] -11.1% [at 0.348 µM] | activity change, negative = cytotoxicity [14] 4.69% [at 0.349 µM] | viability change, negative = cytotoxic [15] -2.55% [at 0.29 µM] | activity change, negative = cytotoxicity [16] 9.06% [at 0.29 µM] | activation [17] 2% [at 0.29 µM] | activity, negative = inhibition [18] 2.75% [at 0.194 µM] | activation [19] -0.214% [at 0.218 µM]

CC(Cc1ccccc1)NCCCCl (centres undefined)
inactive: Potency [1] | Potency [2] | outcome [3] | Potency [4] | Potency [5] | Potency [6] | Potency [7] | Potency [8] | outcome [9] | outcome [10] | Potency [11] | Potency [12] | Potency [13] | Potency [20] | Potency [14] | outcome [15] | Potency [16] | outcome [17] | Potency [18] | outcome [19]

CCC1(c2ccccc2)CCC(=O)NC1=O (centres undefined)
inactive: Potency [1] | Potency [2] | outcome [3] | Potency [4] | Potency [5] | Potency [6] | Potency [7] | Potency [8] | outcome [9] | outcome [10] | Potency [11] | Potency [12] | Potency [13] | Potency [20] | Potency [14] | outcome [15] | Potency [16] | outcome [17] | Potency [18] | outcome [19]

C[N+]1(C)CCCCC1
inactive: Potency [1] | Potency [2] | outcome [3] | Potency [4] | Potency [5] | Potency [6] | Potency [7] | outcome [9] | outcome [10] | Potency [11] | Potency [13] | outcome [15] | Potency [16] | outcome [17] | Potency [18] | outcome [19]

CCOC(=O)CCl
inactive: Potency [1] | Potency [2] | outcome [3] | Potency [4] | Potency [5] | Potency [7] | Potency [8] | outcome [9] | outcome [10] | Potency [11] | Potency [12] | Potency [13] | Potency [20] | Potency [14] | Potency [16] | outcome [17]

O=C(Cl)OCc1ccccc1
inactive: Potency [1] | Potency [2] | outcome [3] | Potency [4] | Potency [5] | Potency [7] | Potency [8] | outcome [9] | outcome [10] | Potency [11] | Potency [12] | Potency [13] | Potency [20] | Potency [14] | outcome [15] | Potency [16] | outcome [17] | Potency [18] | outcome [19]

Cc1ccc2c(c1)C1CN(C)CCC1N2 (centres undefined)
inactive: activity change, negative = inhibition [1] 7.51% [at 19 µM] | activation [2] -2.72% [at 19 µM] | activity, negative = inhibition [3] 2.34% [at 19 µM] | activity change, negative = cytotoxicity [4] 0.715% [at 19 µM] | activity change, negative = cytotoxicity [5] -1.6% [at 19 µM] | activity change, negative = cytotoxicity [7] 0.836% [at 19 µM] | activation [8] 0.841% [at 19 µM] | cAMP activity change [9] -0.0429% [at 18.9 µM] | activity change, negative = inhibition [10] 8.62% [at 19 µM] | activity change, negative = cytotoxicity [11] -4.97% [at 19 µM] | activation [12] -0.799% [at 19 µM] | activity change, negative = inhibition [13] 5.78% [at 18.9 µM] | activity change, negative = cytotoxicity [20] -15.8% [at 18.9 µM] | activity change, negative = cytotoxicity [14] -23.2% [at 19 µM] | activity change, negative = cytotoxicity [16] -8.68% [at 15.8 µM] | activation [17] 3.74% [at 15.8 µM]

CCN(CC)C1CCCCC1
inactive: Potency [1] | Potency [2] | outcome [3] | Potency [4] | Potency [5] | Potency [6] | Potency [7] | Potency [8] | Potency [11] | Potency [12] | Potency [13] | outcome [15] | Potency [16] | outcome [17] | Potency [18] | outcome [19]

Clc1nc(Cl)nc(Nc2ccccc2Cl)n1
inactive: Potency [1] | Potency [2] | outcome [3] | Potency [4] | Potency [5] | Potency [7] | Potency [8] | outcome [9] | outcome [10] | Potency [11] | Potency [12] | Potency [13] | Potency [20] | Potency [14] | outcome [15] | Potency [16] | outcome [17] | Potency [18] | outcome [19]

CCC(CC)(CNC(=O)CCCO)c1cccc(OC)c1
inactive: Potency [1] | Potency [2] | outcome [3] | Potency [4] | Potency [5] | Potency [6] | Potency [7] | Potency [8] | outcome [9] | outcome [10] | Potency [12] | Potency [13] | Potency [20] | Potency [14] | outcome [15] | Potency [16] | outcome [17] | Potency [18] | outcome [19]

OP(O)c1ccccc1
inactive: Potency [1] | Potency [2] | outcome [3] | Potency [4] | Potency [5] | Potency [6] | Potency [7] | Potency [8] | outcome [9] | outcome [10] | Potency [11] | Potency [12] | Potency [13] | Potency [20] | Potency [14] | outcome [15] | Potency [16] | outcome [17] | Potency [18] | outcome [19]
